Source: PubChem BioAssay (National Center for Advancing Translational Sciences (NCATS))
FMDV inh: antivirals against foot and mouth disease virus | FMDV antiviral cell-based qHTS | Potency, µM (titrated, usually from 57.9 µM), for the others: top-dose activity change, negative = inhibition, most hits filed as inhibitors | 410,000 compounds, 1.2% hits | AID 1159524; calls by dose curve; tested in HEK293T cells; note: read-out not given here; potency is the fitted concentration of half-maximal effect; nearly all actives have a fitted effect of over 45% in size
HCMV inh: blocks human cytomegalovirus replication; 410,000 compounds, 4.5% hits; activity change, negative = inhibition, % at 57.5 µM; HFF cells, HCMV-luciferase reporter, 72 h; hits give low values; in the data active = activity change below about -60%; inconclusive = no clear call, values can overlap the other calls; inactive = above about -39%
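Cell-based, HFFs, 1000 cells/well, 16 h 37C; cpds in DMSO + HCMV-luc, MOI 1 PFU/cell; 72 h 37C; OneGlo luminescence after 5 min RT; norm. to buffer vs Salinomycin 10uM.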
TbPYK inhibitor: T. brucei pyruvate kinase inhibition; Q57TT1; TbPYK enzyme, Kinase-Glo Plus ATP luminescence, 45 min; Potency, µM (doses to about 76.8 µM), for the others: at the highest dose activity, negative = inhibition, most hits filed as inhibitors; 410,000 compounds, 0.12% hits; AID 624173; note: potency is the fitted concentration of half-maximal effect; nearly all actives have a fitted effect of over 50% in size
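Quantitative HTS: titrated library compounds versus trypanosomal pyruvate kinase in TEA buffer (pH 7.2) containing KCl, MgCl2, BSA and Tween-20. Reactions were initiated with ADP, 130 uM final. Kinase-Glo Plus luminescence was read after 45 min at RT.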
FBPA Giardia inh: inhibitors of Giardia lamblia fructose-1,6-bisphosphate aldolase; A8B2U2; purified Giardia FBPA; Potency, µM (doses to about 59.6 µM), without a hit: at the top dose activity, negative = inhibition, usual class: inhibitors; 290,000 compounds, 0.71% hits; AID 2451; note: potency is the fitted concentration of half-maximal effect; nearly all actives have a fitted effect of over 55% in size
Target sequence (A8B2U2 whole entry, looked up): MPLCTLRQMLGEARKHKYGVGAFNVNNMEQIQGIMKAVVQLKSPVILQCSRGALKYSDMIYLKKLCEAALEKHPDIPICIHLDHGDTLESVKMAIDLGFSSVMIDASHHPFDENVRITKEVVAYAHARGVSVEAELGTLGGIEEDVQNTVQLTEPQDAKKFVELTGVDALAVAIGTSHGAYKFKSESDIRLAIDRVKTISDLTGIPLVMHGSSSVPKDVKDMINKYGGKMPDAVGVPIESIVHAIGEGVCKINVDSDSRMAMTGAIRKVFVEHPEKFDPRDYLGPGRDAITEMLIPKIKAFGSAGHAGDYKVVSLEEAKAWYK
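40 nM FBPA preincubated 10 min at RT with compound (up to 57.5 uM final), then substrate plus GAPDH/TPI/NAD/arsenate coupling and diaphorase/resazurin added. Fluorescence read after 20 min at RT, 525/598 nm.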
Sm TGR block: inhibitors of Schistosoma mansoni thioredoxin glutathione reductase. purified TGR, DTNB reduction, TNB absorbance 405 nm. Potency, µM (series often up to 114 µM), for the others: top-dose activity change, negative = inhibition, hits mostly inhibitors. 360,000 compounds, 3% hits. AID 485364; note: potency is the fitted concentration of half-maximal effect; nearly all actives have a fitted effect of over 60% in size
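Kinetic colorimetric format: TGR-catalysed, NADPH-driven DTNB reduction monitored via TNB absorbance. Enzyme dispensed at 20 nM; compound exposure 15 min at room temperature before reaction start.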
RE007 growth inh: less growth of the S. pombe RE007 Vpr strain; 360,000 compounds, 0.21% hits; Potency, µM (highest dose often 92.2 µM), without a hit: at the highest dose activity change, negative = less growth, most hits filed as inhibitors; S. pombe RE007 Vpr strain, BacTiter-Glo ATP luminescence, 24 h; AID 651644; active = well fitted falling curve with a large enough effect; inconclusive = small, poorly fitted or top-dose-only effect; inactive = no such curve, though single readings can be large or run the other way; note: potency is the fitted concentration of half-maximal effect; nearly all actives have a fitted effect of over 50% in size
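Fission yeast strain RE007, carrying one chromosomally integrated HIV-1 vpr copy, was seeded at OD 0.01 in PMG+AL medium with 23 nL pinned compound. After 24 h at 30 °C and 99% humidity, viability was read by BacTiter-Glo luminescence.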
Numbers without * were called inactive; ? = inconclusive; nt = no result given; ! = not active in a repeat; [ ] = remark or other dose. Sampled rows, rich in hits. Any-hit rate of the full collection: about 7.7%. Unless noted, calls come from the whole dose curve; as a rule, active = well fitted curve in the direction sought with a large enough effect; inconclusive = small, poorly fitted or top-dose-only effect, or another doubt; inactive = no such curve, though single readings can be large; an effect the other way counts as inactive or inconclusive. % is set by controls: 0 for no effect and ±100 for the full control effect.

SMILES	FMDV inh	HCMV inh	TbPYK inhibitor	FBPA Giardia inh	Sm TGR block	RE007 growth inh
CCOC(=O)[C@H](CCc1ccccc1)N[C@@H](C)C(=O)N1Cc2cc(OC)c(OC)cc2C[C@H]1C(=O)O	-16.2%	nt	nt	nt	nt	nt
CCCCSCCCNC(=O)CS(=O)Cc1nc(-c2cccc(C)c2)oc1C (stereo unspecified)	-19.0%	16.8	nt	10.2%	44.7µM*	-10.9%[3.69 µM]
Cc1ccc(OCC(=O)Nc2ccc(C(=O)Nc3ccccc3C(=O)O)cc2)cc1C	10.5%	-8.2	-5.3%	nt	nt	1.5%
CCOC(=O)c1ccc(NC(=O)N2CCOc3ccccc32)cc1	21.5%	-8.1	-2.3%	nt	7.6%	nt
O=C1[C@@H]2[C@H](C(=O)N1Cc1ccco1)[C@H]1C=C[C@@H]2C1	0.0%	-5.3	-3.9%	3.5%	50.1µM*	12.5%
O=C(Nc1ccc(Cl)cc1)Nc1ccc(S(=O)(=O)Nc2ncccn2)cc1	-3.0%	?	1.3%	15.5%	10.4%	-0.8%
CCOc1ccccc1CNC(=O)CN1C(=O)c2cccnc2Oc2ccc(C)cc21	-7.6%	0.0	-14.0%[15.4 µM]	nt	-16.5%	nt
Cc1ccc2nc(SCc3nc4c(cnn4-c4ccccc4)c(=O)[nH]3)[nH]c2c1	11.2µM*	-83.3*	5.0%	3.1%	-22.8%	-1.1%
COc1cc2c(c(OC)c1OC)-c1c(cc(OC)c(OC)c1OC)C[C@H](C)[C@H](C)C2	-16.9%	-62.9*	0.1%	0.6%	10.5%	8.3%
CN1/C(=C\C(=O)COc2ccc3c(c2)OCO3)C(C)(C)c2ccccc21	25.1µM*	?	-2.3%	-13.0%	-19.3%	-16.7%
COc1ccccc1OCC(=O)/C=C1/N(C)c2ccccc2C1(C)C	?	21.1	6.0%	-7.0%	0.9%	5.4%
S=C(NC1CC1)NC1CCCc2ccccc21 (stereo unspecified)	-3.5%	-61.6*	-5.1%	-4.0%	5.9%	4.2%
COc1ccc(C(=O)O)cc1NC(=S)NC(=O)c1ccc(-c2ccc(Cl)cc2)o1	-27.4%	-38.9	0.8%	4.3%	28.2µM*	3.5%
COc1ccc(C(=O)N/N=C(\C)c2ccccn2)cc1OC	?	-111.6*	-1.8%	?	-1.2%	?
COc1cccc(NC(=O)N2CCC(n3c(C)nc4cccnc43)CC2)c1	-3.4%	6.0	-2.4%	nt	-5.2%	nt
CC(=O)c1ccc(NC(=O)CSc2nccn2C2CCCC2)cc1	13.7%	-28.8	-0.5%	nt	-9.0%	nt
Cc1cccc(NC(=O)c2nc[nH]c2C(=O)Nc2ccccc2[N+](=O)[O-])c1	4.0%	-36.7	5.1%	-7.1%	3.6%	1.4%
CCc1ccccc1NC(=O)c1nn(-c2ccc(C)cc2)c(=O)c2c1c1ccccc1n2C	-11.3%	13.6	-5.7%	nt	5.8%	nt
C=CCNC1=C(Cl)C(=O)N(c2cccc(Cl)c2Cl)C1=O	-13.8%	54.6	2.0%	0.5%	-23.7%	3.8%
